# Source: PubChem (National Center for Advancing Translational Sciences (NCATS))
# Hits are enriched below; roughly 6.5% of the tested compounds scored in any of these assays.
# HCMV inh – blocks human cytomegalovirus replication | HFF cells, HCMV-luciferase reporter, 72 h; hits give low values | activity change, negative = inhibition, % at 57.5 µM | actives 4.5% (n = 410,000) | AID 1259415; in the data active = activity change below about -60%; inconclusive = no clear call, values can overlap the other calls; inactive = above about -39%
#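 Cell-based, HFFs, 1000 cells/well, 16 h 37C; cpds in DMSO + HCMV-luc, MOI 1 PFU/cell; 72 h 37C; OneGlo luminescence after 5 min RT; norm. to buffer vs Salinomycin 10uM.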
# FMDV antiviral – foot and mouth disease virus antiviral activity; AID 1159524; Potency, µM (highest dose often 57.9 µM), for the others: at the highest dose activity change, negative = inhibition, hits mostly inhibitors; FMDV antiviral cell-based qHTS; actives 1.2% (n = 410,000); calls by dose curve; tested in HEK293T cells; note: read-out not given here; potency is the fitted concentration of half-maximal effect; nearly all actives have a fitted effect of over 45% in size
# VACV Venus inh – inhibitors of vaccinia virus (Venus reporter). AID 720580. Vaccinia virus Venus reporter expression, fluorescence. actives 0.46% (n = 330,000). Potency, µM (series often up to 36.5 µM), for inactives: at the highest dose activity change, negative = inhibition, hits mostly inhibitors; calls by dose curve; tested in A549 cells; note: potency is the fitted concentration of half-maximal effect; nearly all actives have a fitted effect of over 30% in size
# MARV entry inh – Marburg virus entry inhibition; Marburg virus pseudotyped entry inhibition, cell reporter; Potency, µM (series often up to 37.8 µM), inactives show at the top dose activity change, negative = inhibition, actives largely listed as inhibitors; actives 1.8% (n = 300,000); AID 540276; calls by dose curve; tested in HEK293 cells; note: potency is the fitted concentration of half-maximal effect
# Vaccinia mCherry – vaccinia inhibition (mCherry reporter); Vaccinia virus mCherry reporter infection, fluorescence; actives 0.63% (n = 310,000); Potency, µM (highest dose often 36.5 µM), for inactives: at the top dose activity change, negative = inhibition, usual class: inhibitors; calls by dose curve; tested in A549 cells; note: potency is the fitted concentration of half-maximal effect; nearly all actives have a fitted effect of over 35% in size
# LASV entry inh – blocks Lassa virus binding to or entry into cells; Lassa virus pseudotype entry inhibition, cell reporter; Potency, µM (top dose mostly 37.9 µM), without a hit: top-dose activity change, negative = inhibition, most hits filed as inhibitors; actives 1.2% (n = 300,000); calls by dose curve; tested in HEK293 cells; note: potency is the fitted concentration of half-maximal effect; nearly all actives have a fitted effect of over 50% in size
# * = called active by the depositor; i = inactive; ? = inconclusive; · = no result shown; + = active, no number; [ ] = remark or other dose. % is set by controls: 0 for no effect and ±100 for the full control effect.
SMILES,HCMV inh,FMDV antiviral,VACV Venus inh,MARV entry inh,Vaccinia mCherry,LASV entry inh
CC1Sc2ccc(C(=O)Nc3ncccc3O)cc2NC1=O (stereo not given),38,-7%,-13%,10µM*,-27%,?
CCOC(=O)c1cnc2c(C)cc(C)cc2c1NCCCN1CCOCC1,-62*,-16%,·,·,·,·
O=C(NC1CCCC1)C(c1ccccc1F)N(C(=O)c1ccco1)C1CCCC1 (stereo not given),-21,-27%,-6%,-23%,·,-2%
CCOc1ccccc1CN1CCNC(=O)C1CC(=O)NC1CCCCCCC1 (stereo not given),-62*,11%,-14%,-26%,-14%,15%
COc1ccc2[nH]cc(CCNC(=O)c3ccccc3Cl)c2c1,-84*,9%,-4%,2%[46.1 µM],?,-10%
C=CCn1c(SCC(=O)NCc2ccco2)nnc1-c1cccc(N(C)C)c1,·,·,-20%,·,-14%,·
O=C(OCC1OC(n2ncc(=O)[nH]c2=O)C(OC(=O)c2ccccc2)C1OC(=O)c1ccccc1)c1ccccc1 (stereo not given),3,-20%,4%,·,-5%,·
C=CCNC(=O)[C@H]1C=C(OC)C(=O)C[C@H](c2ccccc2)[C@H]1C,·,·,·,9%[14.2 µM],·,·
COc1ccc(NC(=S)N(CCCN2CCC(C)CC2)Cc2cccs2)cc1Cl,-90*,113%,-6%,?,i,?
C=CCn1c(C)cc(C(=O)CSc2nc3ccccc3c(=O)[nH]2)c1C,-37,?,?,?,?,?
CCCN1CNc2c(c(=O)[nH]c(=S)n2CCc2cccc(C)c2)C1,·,·,-11%,·,-9%,·
COC(=O)c1ccccc1-c1ccc(/C=N/NC(=O)c2cc3ccccc3o2)o1,-18,-14%,-10%,4%,i,-10%
Cc1nc(S/C(C(=O)O)=C2/C(=O)Nc3ccccc32)n[nH]1,32,2.5µM*,·,·,·,·
CCc1ccc(Nc2nc(-c3cc4cccc(OC)c4oc3=O)c(CC)s2)cc1,?,-3%,-16%,·,-14%,-22%[46.1 µM]
O=C1/C(=C/c2cccc(Cl)c2)SC(=S)N1CCC(=O)N1CCCCC1CCO (stereo not given),-82*,-17%,·,·,·,·
CC(C)CC(NC(=O)OCc1ccccc1)C(=O)NC(Cc1ccccc1)C(=O)CCl (stereo not given),-6,25µM*,-21%,?,-13%,?
COc1ccccc1C(=O)Nc1ccc2c(c1)nc1n2CCN(Cc2ccccc2)C1,-68*,?,-27%,?,-13%,?
CC(=O)/C(=N\Nc1ccccc1Cl)Sc1nnc(-c2ccccc2)n1-c1ccccc1,-61*,-18%,0%,-25%,-7%,-15%
COc1ccc2c(c1)c(N1CCCC1=O)c(C(=O)Nc1cc(C)c(Cl)cc1OC)n2C,1,-24%,-6%,·,-16%,-19%[46.1 µM]
O/N=C(/CI)c1ccc2ccccc2c1,·,·,-17%,·,-22%,·
CCOc1ccc(CCN2C(=O)C(=O)N([C@@H](Cc3ccccc3)CN3CCC[C@H]3CN3C(=O)C(=O)NC[C@@H]3Cc3ccccc3)C[C@@H]2Cc2ccccc2)cc1,-65*,?,?,·,?,·
O=C(NCCN1CCC2(CC1)C(=O)NCN2c1cccc(F)c1)c1ccc2ccccc2c1,-101*,-29%,-5%,·,6%,·
CCC(C)(C)n1nnnc1C(c1cccs1)N1CC=C(c2ccc(F)cc2)CC1 (stereo not given),-63*,·,-26%,15µM*,-23%,?
COc1cccc([C@@H]2C(C#N)=C(N)Oc3cc(C)[nH]c(=O)c32)c1OC,·,·,·,-1%,·,·
COc1ccc(Br)cc1CN(C)C(C)C(=O)Nc1cc([N+](=O)[O-])ccc1OC (stereo not given),25,-30%,1%,14µM*,-3%,-2%
O=C(COC(=O)c1ccccc1O)NC12CC3CC(CC(C3)C1)C2,-4,-21%,-9%,?,-24%,-9%
O=[N+]([O-])c1ccc2c(c1)/C(=N\O)c1ccccc1-2,-85*,-2%,-14%,?,-10%,-3%
COc1ccc(/C=C/C(=O)N2CCc3c(cnc(C)c3CNS(=O)(=O)c3cccs3)C2)cc1,·,-7%,-15%,·,-26%,·
COc1ccc2cc3c(N)nn(C(=O)c4ccccc4Cl)c3nc2c1,-70*,?,-18%,-28%[46.1 µM],-28%,?
Cn1nccc1C(=O)NCc1ccc2c(c1)CCN2C(=O)c1ccc(Cl)cc1,-15,1%,-13%,·,-12%,?
